From PubChem
FBA Mtb inh: inhibitors of M. tuberculosis fructose-bisphosphate aldolase; P9WQA3; purified M. tuberculosis FBA, fluorescence read-out; inhibition, % at 1 µM; 360,000 tested, 2.3% active; AID 588726; in the data active = inhibition above about 27%;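 note: 0% = vehicle and 100% = reference inhibitor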
Bead autofluor: counter-screen for toxin protease inhibitors: compound fluorescence. compound autofluorescence counterscreen, microsphere flow cytometry; hits give high values. fluorescence intensity (concentration not given with the values). 360,000 tested, 3.1% active. AID 624483; in the data active = fluorescence intensity above about 16000; inconclusive = no clear call, values can overlap the other calls
BoNT A protease: inhibitors of Botulinum neurotoxin A light chain protease | multiplex microsphere protease substrate cleavage, flow cytometry | 360,000 tested, 0.17% active | inhibition, % at 10 µM | AID 588499; note: plate controls were buffer without enzyme for full effect and enzyme alone for no effect
GDH-TPI counter: counter-screen for M. tuberculosis FBA inhibitors: GDH-TPI coupled enzymes; inhibition, % at 4.8 µM; GDH-TPI coupled enzyme counterscreen, NADH absorbance; 360,000 tested, 1.2% active; AID 588335; in the data active = inhibition above about 30%;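 note: 0% = DMSO wells and 100% = wells lacking the enzyme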
Anthrax LF prot: blocks Bacillus anthracis lethal factor protease | P15917 | multiplex microsphere protease cleavage assay, LF | inhibition, % at 10 µM | 360,000 tested, 0.12% active | AID 588501; note: plate controls were buffer without enzyme for full effect and enzyme alone for no effect
Target sequence (P15917 whole entry, looked up): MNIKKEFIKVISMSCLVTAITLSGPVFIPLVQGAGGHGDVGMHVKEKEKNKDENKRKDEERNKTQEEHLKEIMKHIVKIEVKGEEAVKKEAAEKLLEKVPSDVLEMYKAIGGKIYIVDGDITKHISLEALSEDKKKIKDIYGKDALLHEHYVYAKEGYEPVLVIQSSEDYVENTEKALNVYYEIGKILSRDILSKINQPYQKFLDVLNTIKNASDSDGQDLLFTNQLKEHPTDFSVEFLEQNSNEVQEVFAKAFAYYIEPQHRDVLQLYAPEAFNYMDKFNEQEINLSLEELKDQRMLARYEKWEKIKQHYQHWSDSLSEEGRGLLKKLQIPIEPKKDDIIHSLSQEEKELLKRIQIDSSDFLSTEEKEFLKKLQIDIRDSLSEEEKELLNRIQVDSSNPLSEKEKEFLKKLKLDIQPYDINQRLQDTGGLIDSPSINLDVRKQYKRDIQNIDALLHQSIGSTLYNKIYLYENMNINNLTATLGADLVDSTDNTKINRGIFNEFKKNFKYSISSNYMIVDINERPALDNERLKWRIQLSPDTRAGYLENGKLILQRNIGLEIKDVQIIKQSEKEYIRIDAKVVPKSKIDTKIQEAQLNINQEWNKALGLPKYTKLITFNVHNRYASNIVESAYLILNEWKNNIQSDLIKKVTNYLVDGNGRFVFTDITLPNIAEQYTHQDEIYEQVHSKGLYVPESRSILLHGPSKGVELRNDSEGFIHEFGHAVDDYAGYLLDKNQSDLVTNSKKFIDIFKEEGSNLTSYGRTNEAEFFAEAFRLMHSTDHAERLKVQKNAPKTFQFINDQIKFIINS
BoNT F protease: blocks Botulinum neurotoxin F light chain protease; Multiplex microsphere protease cleavage assay, flow cytometry; inhibition, % at 10 µM; 360,000 tested, 0.22% active; AID 588497; in the data active = inhibition above about 35%, passing the limit was not always enough; inconclusive = no clear call, values can overlap the other calls; note: plate controls were buffer without enzyme for full effect and enzyme alone for no effect
The depositor's hits bear a star; ? = inconclusive. An excerpt weighted towards active compounds, which were near 6.7% of everything screened. Cut-off read from the data, not from the text of the source, unless noted: active = inhibition above about 30%; inconclusive = no clear call, values can overlap the other calls; inactive = below that.

SMILES | FBA Mtb inh | Bead autofluor | BoNT A protease | GDH-TPI counter | Anthrax LF prot | BoNT F protease
O=C(CN(Cc1ccco1)C(=O)c1cc(=O)[nH]c2ccccc12)Nc1ccccc1C(F)(F)F | 1 | 16502* | 0 | 19 | -4 | 0
O=C(CSCc1ccccc1Cl)N1CCN(c2ccccn2)CC1 | 12 | 8945 | 1 | 18 | -1 | 4
N=c1c2c(n(Cc3ccc(F)cc3)c3c1CCC3)CCCC2 | 2 | 4615 | 0 | -4 | 2 | -1
CN(C)c1ccc(NC(=O)c2ccc3nsnc3c2)cc1 | -3 | 22463* | ? | 16 | -4 | -3
COc1cc(/C=C/C(=O)CC(=O)/C=C/c2ccc(O)c(OC)c2)ccc1O | -8 | 6257 | 31* | 21 | 17 | -12
N#C/C(=C\c1ccc(OCC(N)=O)cc1)C(=O)NC1CC1 | -4 | 4702 | 11 | 45* | 10 | 18
O=S(=O)(Nc1ccc(Nc2ccccc2)cc1)c1ccc(F)cc1 | -1 | 3565 | 0 | 18 | -26 | -67
CCCCn1c(=NC(=O)c2ccco2)c(C(=O)OCC)cc2c(=O)n3ccccc3nc21 | 197* | 3606 | 4 | 8 | 1 | 1
Cc1ccc(S(=O)(=O)N2CCN(C(=O)COC(=O)CCOc3cc(C)ccc3C)CC2)c(C)c1 | -1 | 3077 | 0 | 8 | -6 | 2
C#CC1(O)CCC2C3CCC4=CC(=O)CCC4=C3C=CC21C (stereo not drawn) | 14 | 4208 | 0 | 42* | 4 | 8
Cc1cccc(C(=O)NCc2nnc(SCC(=O)NC3CCCC3)n2C)c1 | -2 | 5625 | -1 | -2 | -4 | -2
Cc1ccnc(SCC(=O)N2CCN(c3ccccc3)CC2)n1 | 0 | 21477* | 2 | 0 | -6 | 3
Cc1ccccc1NC(=O)COC(=O)COc1ccc2ccc(=O)oc2c1 | 26 | 4513 | -1 | 9 | 2 | -1
O=C(COC(=O)c1cn(-c2ccccc2)nc1-c1ccccc1)c1cccc([N+](=O)[O-])c1 | -2 | 16553* | -1 | 11 | -5 | -5
COc1cc(/C=N/NC(=O)C(=O)NCc2ccco2)cc(Br)c1O | -2 | 4019 | 0 | 54* | -4 | -4
COc1ccc2oc(-c3ccccc3[N+](=O)[O-])cc(=O)c2c1 | 3 | 3442 | -1 | 4 | -1 | -1
Cc1ccc(C2C(C#N)=C(N)SC(N)=C2C#N)c(C)c1 | 9 | 7929 | 40* | 2 | 28 | 71*
Cc1c(NC(=O)CSc2nnnn2-c2ccc(O)cc2)c(=O)n(-c2ccccc2)n1C | 0 | 23720* | ? | -8 | -2 | -4
CC1(C)CC(=O)C2=C(C1)OC(N)=C(C#N)C21C(=O)N2CCCc3cccc1c32 (stereo not drawn) | -2 | 16191* | 1 | 4 | -5 | 1
CCOC(=O)c1ccc(N=Cc2nc(-c3ccccc3)oc2OC(C)=O)cc1 | -1 | 4147 | 2 | 11 | 4 | 20
COc1cc(OC)cc(-c2c(-c3cccs3)c3cc(-c4cc(OC)c(OC)c(OC)c4)ccc3n2C)c1 | 1 | 2837 | 0 | 11 | -2 | 4
Cc1cc(C(=O)NCCN2CCOCC2)c2ccccc2n1 | 4 | 2831 | 0 | 15 | -6 | -3
CC1CC(C)CN(C(=O)Cn2c(=O)n(CCCCC(=O)NCc3ccco3)c(=O)c3ccccc32)C1 (stereo not drawn) | 0 | 2530 | 0 | 0 | -2 | -9
O=C(CCCCn1c(=O)[nH]c2ccccc2c1=O)N1CCN(c2ncccn2)CC1 | 1 | 5706 | 0 | -26 | 1 | 0
COc1cccc(-c2nn3c(-c4cccc(C)c4)nnc3s2)c1 | 0 | 17527* | -4 | 12 | -4 | -7
SMILES | FBA Mtb inh | Bead autofluor | BoNT A protease | GDH-TPI counter | Anthrax LF prot | BoNT F protease
Cc1ccc(CSCCNC(=O)CN(c2ccccc2)S(C)(=O)=O)cc1 | 3 | 4853 | -1 | -8 | 1 | -5
O=C(NNC(=O)c1cc2cc3ccccc3nc2s1)c1ccc(F)cc1 | 5 | 3624 | 0 | 34* | 2 | -17
CCCCN(CCCC)CCNC(=O)c1cn(CC)c2ccc(S(=O)(=O)N(C)C3CCCCC3)cc2c1=O | 0 | 5373 | 0 | -5 | 0 | 2
Cc1ccc2nc(-c3ccc(NS(=O)(=O)c4c(C)n(C)c(=O)n(C)c4=O)cc3)sc2c1 | 17 | 3418 | 0 | 17 | -1 | -4
C=C(C)c1cccc(C(C)(C)NC(=O)Nc2ccc(OC)nc2)c1 | 148* | 3140 | -1 | 1 | 1 | 8
Cc1ccc(NC(=O)CCn2nnc3ccccc32)c(C)c1 | 4 | 4278 | 0 | -6 | -2 | 0
CC(C)C(NS(=O)(=O)c1cc(C(=O)O)ccc1Cl)C(=O)O (stereo not drawn) | -5 | 3721 | 0 | -6 | 2 | -3
